HT1080-NT tox – kills 2HG-producing HT-1080-NT fibrosarcoma cells; HT-1080-NT fibrosarcoma viability, CellTiter-Glo ATP luminescence, 48 h; 360,000 tested, 1.6% active; Potency, µM (doses to about 46.1 µM), for the others: at the top dose activity, negative = less viability, most hits filed as cytotoxic;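 note: NT is the 2HG producing partner of a matched IDH1 knockdown line; 0% = DMSO-treated cells and -100% = media-only wells without cells; nearly all actives have a fitted effect of over 55% in size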
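Compounds were tested in concentration-response format on HT-1080-NT cells for 48 hours at 37 degrees C. Cell viability came from CellTiter-Glo luminescence; curves were classified by r2, response magnitude and activity.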
KB-V1 cytotox – KB-V1 MDR subline cytotoxicity; KB-V1 MDR cells viability, CellTiter-Glo, 72 h; Potency, µM (top dose mostly 46.1 µM), actives largely listed as cytotoxic; 400,000 tested, 3.4% active; note: % is set by controls: 0 for no effect and ±100 for the full control effect; nearly all actives have a fitted effect of over 60% in size
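Drug-selected KB-V1 cells, grown in DMEM lacking phenol red with 10% FBS, receive compound titrations; after three days at 37 degrees C, surviving cell ATP is quantified by CellTiter-Glo luminescence and responses normalized and curve-fitted.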
KB-3-1 cytotox – kills parental KB-3-1 adenocarcinoma cells. KB-3-1 viability, CellTiter-Glo ATP luminescence, 72 h. Potency, µM (doses to about 46.1 µM), actives largely listed as cytotoxic. 400,000 tested, 1.4% active; note: % is set by controls: 0 for no effect and ±100 for the full control effect; nearly all actives have a fitted effect of over 60% in size
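Parental KB-3-1 viability, qHTS format: 72 h compound exposure, 37 °C; CellTiter-Glo; media-only wells and DMSO plates as controls; concentration-effect fits on corrected data.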
HT1080 IDH1KD tx – toxicity to HT-1080 IDH1 knockdown cells (counter line). AID 686971. HT-1080 IDH1 knockdown viability, ATP luminescence, 48 h. Potency, µM (series often up to 46.1 µM), without a hit: at the highest dose activity, negative = toxicity, most hits filed as cytotoxic. 360,000 tested, 2% active;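 note: 0% = DMSO wells and -100% = cell-free medium wells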
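Assay cells: HT-1080 with IDH1 knockdown, 750 per well, RPMI/5% FBS. Exposure: 48 h at 37 °C following 2 h pre-incubation. Read: CellTiter-Glo luminescence; fitted concentration-response, curve class assigned.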
MCF10A rerep – DNA re-replication induction in MCF 10a cells; Potency, µM (highest dose often 46.1 µM), for inactives: at the top dose activity, positive = re-replication, actives largely listed as activators; 350,000 tested, 2.9% active; MCF 10A DNA re-replication, Hoechst nuclear intensity, 48 h; AID 624296; note: % of control where 0% means no effect; nearly all actives have a fitted effect of over 50% in size
SW480 rereplic – inducers of DNA re-replication in SW480 colon cancer cells; AID 624297; 340,000 tested, 1.8% active; SW480 DNA re-replication, Hoechst DNA content imaging, 48 h; Potency, µM (doses to about 46.1 µM), for the others: at the highest dose re-replication activation, hits mostly activators; note: % of control where 0% means no effect; nearly all actives have a fitted effect of over 55% in size
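Hoechst fluorescence of nuclei (405 nm excitation, 500-530 nm emission) measured by plate-scanning imager after 48 hr compound exposure at 37 C; re-replication scored as increased number of nuclei with elevated intensity.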
* = called active by the depositor; i = inactive; ? = inconclusive; nt = not tested or not shown; [ ] = remark or other dose. Compounds with a hit are over-represented: about 7.9% of the library has one in this group of screens. Calls come from the whole dose curve; as a rule, active = well fitted curve in the direction sought with a large enough effect; inconclusive = small, poorly fitted or top-dose-only effect, or another doubt; inactive = no such curve, though single readings can be large; an effect the other way counts as inactive or inconclusive. Potency is the fitted concentration of half-maximal effect.

SMILES | HT1080-NT tox | KB-V1 cytotox | KB-3-1 cytotox | HT1080 IDH1KD tx | MCF10A rerep | SW480 rereplic
O=C(Nc1ccccc1Sc1ccccc1)c1cnn2c1NC(=C1CC1)C=C2C(F)F | nt | i | ? | nt | nt | nt
Cc1cccc(Nc2cnn(C34CC5CC(CC(CC(=O)O)(C5)C3)C4)c(=O)c2Cl)c1 | -14% | i | i | -9% | -22% | -13%
Cc1cccc(C(O)c2ncc(-c3ccc(C(F)(F)F)cc3)[nH]2)c1C (centres undefined) | 4% | i | i | -12% | nt | nt
COc1cccc(-c2cc(N3C(=O)Nc4ccccc4N3O)n[nH]2)c1 | 11% | i | i | 10% | 1% | -7%
Cc1cccc(N(CC(=O)NC(C)c2ccccc2)S(=O)(=O)c2ccccc2)c1C (centres undefined) | nt | ? | 18µM* | nt | nt | nt
CCCCCOC(=O)Cn1c(=O)c2c(nc(N3CCOCC3)n2C)n(C)c1=O | -1% | 16µM* | i | -2% | 20% | -17%
Cc1cc(C)n(CC(O)Cn2c3ccc(Cl)cc3c3cc(Cl)ccc32)c(=O)n1 (centres undefined) | ? | 16µM* | i | ? | 2% | 4%
Cc1nnc(N2CCN(c3ccc(Cl)cc3)CC2)c2c1nnn2Cc1ccc(F)cc1 | nt | i | i | nt | nt | nt
CCCc1ccc(C(=O)O)cc1 | nt | nt | nt | nt | 8% | 0%
CCN(CC)c1ccc2c(Cl)c(Br)c(=O)oc2c1 | 18µM* | ? | ? | 21µM* | ? | ?
CC(C)CCSc1cc(NCCO)c([N+](=O)[O-])c2nonc12 | ? | i | i | 18µM* | ? | ?
O=C(NCCC1=CCCCC1)C(=O)NCC(c1ccco1)N1CCN(c2ccc(F)cc2)CC1 (centres undefined) | -14% | 2.6µM* | i | -1% | 9% | -100%
O=S(=O)(c1ccc(F)cc1)c1nc(-c2ccccc2F)oc1N1CCCCC1 | -7% | 3.7µM* | i | -12% | 16% | 10%
CCOCCCn1c(=N)c(C(=O)NCc2ccccc2)cc2c(=O)n3ccccc3nc21 | nt | i | i | nt | nt | nt
CCCCc1nn2c(=O)cc(COC(=O)c3ccco3)nc2s1 | nt | ? | i | nt | nt | nt
Cc1nc2ccccc2c2c1CC(C(C)(Cl)Br)O2 (centres undefined) | ? | 4.6µM* | ? | ? | 2% | -19%
O=c1c2ccccc2[nH]c2ccc(F)cc12 | -4% | i | i | -3% | 9.2µM* | 16µM*
COc1ccc(NS(=O)(=O)c2ccccc2)cc1NS(=O)(=O)c1ccccc1 | nt | i | i | nt | nt | nt
CC1(C)N=C(N)N=C(N)N1CCCCc1ccccc1 | ? | i | 1.5µM* | 0.15µM* | 18% | -9%
COc1cc2nc(N3CCCCC3)nc(NC3CCN(Cc4ccccc4)CC3)c2cc1OC | 14µM* | nt | nt | 10µM* | nt | nt
Cc1nc2ccccc2n1CC(=O)N/N=C\C=C\c1ccccc1 | 9% | 21µM* | i | -3% | 3% | -2%
COc1ccccc1CCn1cnc(Cc2ccccc2)c1C(C)C | ? | 13µM* | ? | ? | nt | nt
COc1ccc(C(=O)CC(=O)c2ccc(OC)cc2)cc1 | -16% | ? | i | -1% | 4% | 1%
CCCCn1c(N)c(N(CC(C)C)C(=O)c2ccc(OC)c(S(=O)(=O)N3CCOCC3)c2)c(=O)[nH]c1=O | 6% | i | i | 14% | -6% | -4%
CN(C)CCCNc1nc2cc(-c3ccn[nH]3)sc2c(=O)n1C | 25% | i | i | 4% | nt | nt
SMILES | HT1080-NT tox | KB-V1 cytotox | KB-3-1 cytotox | HT1080 IDH1KD tx | MCF10A rerep | SW480 rereplic
CCOc1cccc(CNc2ccc(O)cc2)c1OCc1ccc(Cl)cc1Cl | ? | i | i | 21µM* | ? | ?
C=CCOc1ccccc1CNc1ccccc1C | 6% | i | i | 8% | ? | 8.2µM*
CCN1CCN(C(=O)c2cnn(-c3ccc(F)cc3F)c2C2CCN(C(=O)OC(C)(C)C)CC2)CC1 | nt | i | i | nt | nt | nt
CN1C(=O)/C(=C\c2cc(N=Nc3ccccc3)ccc2O)SC1=S | -7% | ? | ? | -7% | 2.9µM* | -1%
CC(C)Oc1ccc(S(=O)(=O)N2CCOCC2)cc1NC(=O)CC1CC2CCC1C2 (centres undefined) | 8% | i | i | 0% | nt | nt
CCOc1ccc(S(=O)(=O)Nc2nc3ccccc3nc2N2CCN(C)CC2)cc1 | -1% | i | i | 1% | 20% | 1%
CSC(SC)=C(C#N)C(=O)c1ccccc1 | ? | ? | i | 21µM* | 23µM* | ?
COc1ccc(Cn2c(C(=O)O)c(CNC3CCCCC3)c3ccc(C)cc32)cc1 | nt | i | ? | nt | nt | nt
COc1ccc(Cc2c(-c3ccco3)nc3ccc(Cl)cn23)c(C)c1 | -24% | i | i | ? | nt | nt
Cc1ccc(C(=O)Nc2ncc3c(Cl)cccc3n2)cc1 | 15µM* | 18µM* | ? | 13µM* | 22% | ?
CC(C)c1nc2sc3c(=O)[nH]cnc3c2c2c1CCC2 | -13% | i | i | 20% | 2% | -5%
Cn1cnc([N+](=O)[O-])c1Oc1ccccc1 | -12% | i | i | -15% | ? | 0%
CCOC(=O)c1c(NC(=O)c2cc(-c3ccccc3OC)on2)sc(C)c1C | nt | i | i | nt | nt | nt
CCCOc1ccc(C2c3c(oc4ccccc4c3=O)C(=O)N2c2nnc(C(C)C)s2)cc1 (centres undefined) | nt | i | i | nt | nt | nt
C/C(=N\NC(=S)NCc1ccccc1)c1ccc(C(C)(C)C)cc1 | -26% | 18µM* | i | ? | ? | 4%
CC1Cc2ccccc2N1C(=O)CSc1nnc(Cn2nnc3ccccc32)n1C (centres undefined) | -1% | 18µM* | i | -13% | 4% | -2%
CCC(CC)C(=O)Nc1ccc(OCc2cc(=O)n3c4c(sc3n2)CCCC4)cc1 | nt | i | i | nt | nt | nt
Cc1cc(N)cc(C)c1-c1c(Br)cc(N)cc1Br | ? | 16µM* | 13µM* | ? | ? | ?
Cc1ccccc1N/N=C/c1c(C)nc2ccccn12 | -10% | i | i | -13% | 16µM* | 14%
NC(=S)NN=C(c1ccc(Br)cc1)C1CC1 | 19% | i | i | 25% | -4% | 16%

Screening results from PubChem BioAssay.
